A selection: hits, their analogues and other compounds. The true share with any hit is near 12%.
JMJD2A Tudor inh = qHTS Assay for Inhibitors of JMJD2A-Tudor Domain; 390,000 tested, 4.4% active; AlphaScreen JMJD2A-Tudor / H3K4me3 peptide binding; Potency, µM (titrated, usually from 114 µM), without a hit: at the top dose activity change, negative = inhibition, usual class: inhibitors; Lysine-specific demethylase 4A (Homo sapiens), O75164; further: on the % scale 0 is the no-effect control and ±100 the full control effect; nearly all actives have a fitted effect of over 50% in size
BAZ2B block = qHTS Assay for Inhibitors of BAZ2B | 360,000 tested, 4.4% active | Potency, µM (highest dose often 114 µM), for the others: at the top dose activity change, negative = inhibition, most hits filed as inhibitors | AlphaScreen BAZ2B-H3K14Ac peptide displacement | AID 504333, 2011 | Bromodomain adjacent to zinc finger domain protein 2B (Homo sapiens), Q9UIF8; further: on the % scale 0 is the no-effect control and ±100 the full control effect; nearly all actives have a fitted effect of over 60% in size
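BAZ2B (50 nM) with biotin-H3(5-23)K14Ac peptide (50 nM) in PBS pH 7.4, 0.01% Tween-20, preformed 30 min, then compound 30 min at room temperature; top concentration 110uM. AlphaScreen streptavidin donor/nickel chelate acceptor beads (10 ug/mL final), 20 min dark, signal read.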
HP1b chromo inh = HTS for Inhibitors of HP1-beta Chromodomain Interactions with Methylated Histone Tails | Chromobox protein homolog 1 (Homo sapiens), P83916 | AlphaScreen HP1-beta / biotin-H3K9me3 peptide binding | Potency, µM (series often up to 114 µM), for the others: at the top dose activity change, negative = inhibition, usual class: inhibitors | 390,000 tested, 0.56% active | AID 540317, 2011; further: nearly all actives have a fitted effect of over 70% in size
Target sequence (P83916 whole entry, looked up): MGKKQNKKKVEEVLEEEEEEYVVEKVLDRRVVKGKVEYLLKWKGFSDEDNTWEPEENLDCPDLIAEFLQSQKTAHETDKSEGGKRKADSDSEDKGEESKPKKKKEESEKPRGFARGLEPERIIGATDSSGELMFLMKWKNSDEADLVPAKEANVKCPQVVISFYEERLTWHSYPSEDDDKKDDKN
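Compound inhibition of the preformed complex between 50 nM HP1-beta and 50 nM biotinylated H3K9me3 peptide was read by AlphaScreen. Buffer was PBS pH 7.4 with 0.01% Tween-20. Incubations ran 30 min at room temperature, with 10 ug/mL donor/acceptor beads.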
TDP1 block = qHTS Assay for Inhibitors of Tyrosyl-DNA Phosphodiesterase (TDP1) | Potency, µM (titrated, usually from 130 µM), inactives show top-dose activity change, negative = inhibition, most hits filed as inhibitors | recombinant TDP1, AlphaScreen DNA substrate cleavage | Tyrosyl-DNA phosphodiesterase 1 (Homo sapiens), Q9NUW8 | 350,000 tested, 0.28% active | AID 485290, 2010; further: on the % scale 0 is the no-effect control and ±100 the full control effect; nearly all actives have a fitted effect of over 40% in size
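Compounds were preincubated with Tdp1 (1 nM final) for 15 min at room temperature before substrate (15 nM final) started a 5 min reaction; beads (10 ug/ml final) were then added for 10 min before AlphaScreen detection.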
G9a block = qHTS Assay for Inhibitors of Histone Lysine Methyltransferase G9a; G9a H3K9 monomethylation, AlphaScreen, 2 h; Potency, µM (titrated, usually from 102 µM), for the others: at the highest dose activity, negative = inhibition, usual class: inhibitors; 350,000 tested, 8.8% active; further: on the % scale 0 is the no-effect control and ±100 the full control effect; nearly all actives have a fitted effect of over 75% in size
Target sequence (Q96KQ7 913-1193 limits assumed): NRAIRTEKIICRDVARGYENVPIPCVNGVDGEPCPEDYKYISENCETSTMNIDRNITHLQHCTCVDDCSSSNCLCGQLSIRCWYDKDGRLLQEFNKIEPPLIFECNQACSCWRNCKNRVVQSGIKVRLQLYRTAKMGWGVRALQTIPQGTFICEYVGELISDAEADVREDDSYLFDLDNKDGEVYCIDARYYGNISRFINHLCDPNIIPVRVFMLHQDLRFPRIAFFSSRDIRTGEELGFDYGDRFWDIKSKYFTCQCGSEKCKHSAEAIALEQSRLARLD
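AlphaScreen read-out: biotin-H3K9 peptide (500 nM) methylation by 20 nM enzyme with 20 uM SAM, 2 h at room temperature after 15 min compound preincubation; anti-monomethyl H3K9 antibody plus donor/acceptor beads, 10 min dark.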
Sfp inh = qHTS Assay for Inhibitors of Bacillus subtilis Sfp phosphopantetheinyl transferase (PPTase) | 4'-phosphopantetheinyl transferase ffp (Bacillus subtilis), Q9F4F7 | Biochemical Sfp PPTase activity, qHTS | Potency, µM, for inactives: largest response in the series, negative = inhibition, usual class: inhibitors | 310,000 tested, 3.5% active;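 further: the enzyme is Sfp with the accession as filed and its product quenches rhodamine fluorescence; 0% = enzyme reaction without inhibitor and -100% = no enzyme wells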
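Step 1, compound plus 15 nM Sfp-PPTase, 15 min, room temperature. Step 2, add rhodamine-CoA (5 uM) and BHQ-2-YbbR (12.5 uM). Step 3, read 525/598 nm fluorescence at 0 and 30 min.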
Numbers without * were called inactive; ? = inconclusive; . = no result given; [ ] = dose if it differs, or a comment. The call rests on the fitted dose curve; in most records, active means well fitted curve in the direction sought with a large enough effect; inconclusive means small, poorly fitted or top-dose-only effect, or another doubt; inactive means no such curve, though single readings can be large; an effect the other way counts as inactive or inconclusive. Potency means the concentration at half of the fitted maximal effect.

SMILES | JMJD2A Tudor inh | BAZ2B block | HP1b chromo inh | TDP1 block | G9a block | Sfp inh
COc1ccccc1CNc1nc(-c2ccccc2OC)nc2ccccc12 | . | . | . | . | -4%[0.501 µM] | -20%
COc1cccc(NC(=O)Cn2c(=O)n(CCC(=O)NC3CCN(Cc4ccccc4)CC3)c(=O)c3ccccc32)c1 | -22%[11.4 µM] | -2% | 26% | . | 6%[59 µM] | -11%
CC(/C=N/Nc1nnc(C)c(=O)[nH]1)=C\c1ccccc1 | -21% | -42% | 17% | 0% | 10µM* | ?
COc1cccc(/C=N/n2c(-c3n[nH]c4c3CCC4)n[nH]c2=S)c1O | 7.9µM* | -2% | ? | 11% | 1.4µM* | 25µM*
O=C(Nc1ccc(N2CCOCC2)c(Cl)c1)c1ccco1 | -18% | 3% | 29% | 3% | -2%[2.33 µM] | 4%
COCCCn1c(-c2ccc(Cl)cc2)n[nH]c1=S | 7.9µM* | -17% | -11% | 2% | 4µM* | 2%
Cc1ccc2nc(-c3ccc(C)o3)c(Nc3ccc(F)cc3)n2c1 | -10% | . | 41% | 1% | . | .
O=C(NCCc1ccccc1)C1CCN(Cc2cc3ccccc3n2Cc2cccc(Cl)c2)CC1 | -20% | -11% | -5% | 4% | 10%[59 µM] | .
COc1ccc(CN2CCNC(=O)C2CC(=O)NC2CCCC2)cc1OC (centres undefined) | ? | -31% | 4% | 5% | 71µM* | 10%
O=C(CNC(=O)c1nc[nH]c1C(=O)NCC(=O)OCc1ccccc1)OCc1ccccc1 | ? | ? | 30% | . | . | 17%
O=c1ccc2ccc(Oc3ccc(Cl)cc3[N+](=O)[O-])cc2o1 | ? | ? | -21% | 3% | 32µM* | 1%
c1cncc(-c2nc(NCc3ccc4c(c3)OCO4)c3ccccc3n2)c1 | -14% | -24% | 49% | 5% | 5%[59 µM] | 45µM*
Cc1ccc(NC2=C/C(=N/S(=O)(=O)c3cccs3)c3ccccc3C2=O)cc1 | -28%[57.1 µM] | ? | ? | 5% | 2.8µM* | -1%
COc1ccc(OC)c(-c2nc(C(=O)NCCCN3CCOCC3)cc3c2[nH]c2ccccc23)c1 | ? | 50µM* | 19% | . | 3%[12.7 µM] | -10%
CC(=O)N1c2ccc(S(=O)(=O)N3CCC(C(=O)Nc4cccc(F)c4)CC3)cc2CC1C (centres undefined) | -17% | -16% | 4% | 2% | 19% | 23%
CCOc1ccc(CCNC(=O)c2cc3c(s2)-c2ccccc2OC3)cc1OCC | ? | 6% | 24% | -7% | -4%[59 µM] | .
Cc1ccccc1Nc1nnc(SCC(=O)N(C)C2CCS(=O)(=O)C2)s1 (centres undefined) | 2% | -2% | 25% | 1% | 32µM* | 9%
CC(=O)c1ccc(OCc2cc(C(=O)NC3CCCCC3)no2)cc1 | 4% | 9% | 23% | 2% | 60% | 10%
CCc1nnc(NC(=O)c2nc(S(=O)(=O)Cc3cccc(C)c3)ncc2Cl)s1 | 2.8µM* | ? | -15%[57 µM] | 2% | 45µM* | 56µM*
CC(C)=NNc1cc([N+](=O)[O-])cc2c1C(=O)N(C)S2=O (centres undefined) | -4% | -16% | 40% | 7% | 45µM* | 16µM*
COc1ccc(OC)c(NC(=O)CCC(=O)Oc2ccc(C)cc2)c1 | -15% | -3% | 41% | . | 15% | 20%
CCNc1nc(NC(C)C)nc(SCCOC(=O)c2ccccc2)n1 | 11% | 12% | 93% | -5% | 3% | 12%
CCOc1ccccc1-c1cc(-c2n[nH]c(=S)n2CC)c2ccccc2n1 | 45µM* | -37% | 17% | 8% | 10µM* | 3%
CCOc1ccc(CNS(=O)(=O)c2cc(-c3cc(C)no3)ccc2C)cc1OC | -15% | -13% | 4% | 0% | 0%[59 µM] | .

Compound activity deposited in PubChem by National Center for Advancing Translational Sciences (NCATS).
